hcDAF12 agonist – H. contortus DAF-12 nuclear receptor activators, primary screen, cell-based, luminescence, HEK293, lit1-tk-luc reporter. HEK293 hcDAF-12 lit1-tk-luc reporter; 0% DMSO, 100% Δ7-dafachronic acid. activation, % at 6.8 µM. hit rate 1.4% among 370,000;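 active means activation above the mean of all tested compounds plus 3 SD, cut at about 5.5% in these data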;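 further: 100% = response to 3 µM Δ7-dafachronic acid high control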
DAX1 inh-1 – DAX1 (NR0B1) inhibitors, primary screen, cell-based, HEK293, Gal4-DAX1, luciferase luminescence | inhibition, % at 6.75 µM | HEK293 Gal4-DAX1 luciferase reporter | AID 504766, 2011 | hit rate 0.99% among 340,000 | Nuclear receptor subfamily 0 group B member 1 (Homo sapiens), P51843;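 active means inhibition above the mean over all tested compounds plus 3 SD, cut at about 4.2% in these data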;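 further: 0% = DAX1-transfected cells with DMSO and 100% = empty-vector control cells with DMSO; inhibition shows as a rise in luminescence from relieved DAX1 repression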
DAX1 inh-2 – DAX1 (NR0B1) inhibitors on StAR promoter, primary screen, cell-based, luminescence, SF-1 (NR5A1), full-length DAX-1 | HEK293T StAR-luciferase reporter, SF-1/DAX-1 repression relief | inhibition, % at 6.8 µM | hit rate 1.1% among 370,000;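 active means inhibition above the mean over all tested compounds plus 3 SD, cut at about 3.6% in these data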;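 further: 0% = DAX-1 cells with DMSO and 100% = cells lacking DAX-1 with DMSO; higher inhibition means more luminescence from relief of DAX-1 repression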
hgDAF12 agonist – H. glycines DAF-12 receptor agonists, primary screen, cell-based, luminescence, HEK293, GAL4 fusion, UAS-luciferase; HEK293 GAL4-hgDAF12 UAS-luciferase reporter, agonist luminescence; normalized to butyrate control; hit rate 1.8% among 370,000; Nuclear hormone receptor DAF-12 (Heterodera glycines), GAL4 fusion; activation, % at 6.8 µM;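 active means activation above a cutoff set at the mean of all screened compounds plus 3 SD, cut at about 10% in these data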;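 further: 0% = DMSO wells and 100% = sodium butyrate wells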
ssDAF-12 act – S. stercoralis DAF-12 nuclear receptor activators, primary screen, cell-based, luminescence, HEK293, GRIP1 co-expression, lit1-tk-luc. hit rate 1% among 370,000. AID 652126, 2013. HEK293 ssDAF-12/GRIP1 lit1-tk-luc reporter; % of 3 µM dafachronic acid response. activation, % at 6.8 µM. Nuclear hormone receptor DAF-12 (Strongyloides stercoralis);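 active means activation above the mean over all tested compounds plus 3 SD, cut at about 0.9% in these data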;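 further: 0% = DMSO-only wells and 100% = 3 µM delta7-dafachronic acid wells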
DAX1 inh confirm – DAX1 (NR0B1) inhibitors relieving SF-1 repression, confirmation, cell-based, luminescence, HEK293T, full-length DAX-1, SF-1 activated StAR promoter. shares compounds with DAX1 inh-2. HEK293T StAR-promoter luciferase reporter, SF-1/DAX-1 repression. inhibition, % at 6.8 µM. hit rate 87% among 2,400;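 active means inhibition above the average of every tested compound plus 3 SD, cut at about 3.8% in these data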;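 further: 0% = DAX-1 cells with DMSO and 100% = no DAX-1 control cells with DMSO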
Target sequence (P51843 whole entry, looked up): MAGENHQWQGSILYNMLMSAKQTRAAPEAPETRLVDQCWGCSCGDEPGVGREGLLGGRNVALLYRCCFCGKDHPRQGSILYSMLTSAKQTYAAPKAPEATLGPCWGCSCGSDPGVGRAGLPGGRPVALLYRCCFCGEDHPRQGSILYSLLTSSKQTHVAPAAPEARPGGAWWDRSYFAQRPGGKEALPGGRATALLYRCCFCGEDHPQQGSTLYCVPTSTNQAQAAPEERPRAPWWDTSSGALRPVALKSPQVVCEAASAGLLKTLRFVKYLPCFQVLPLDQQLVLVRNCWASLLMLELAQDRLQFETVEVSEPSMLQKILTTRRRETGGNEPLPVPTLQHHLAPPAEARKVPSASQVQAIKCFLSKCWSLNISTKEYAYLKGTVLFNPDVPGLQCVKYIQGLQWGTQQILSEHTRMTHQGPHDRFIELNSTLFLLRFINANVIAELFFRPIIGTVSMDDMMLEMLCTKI
SF1 AF2mut Luc – StAR reporter signal changes without DAX1, counter-screen for DAX1 inhibitor project, cell-based, luminescence, AF-2 mutant SF-1, transactivation | hit rate 78% among 2,400 | inhibition, % at 6.8 µM | shares compounds with DAX1 inh-2 | HEK293 StAR-luciferase, SF-1 AF2 mutant;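 active means inhibition above the mean of all tested compounds plus 3 SD, cut at about 3% in these data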;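 further: 0% = DAX-1 transfected cells with DMSO and 100% = cells without DAX-1 with DMSO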
* marks the source's active call; other numbers are inactive results. The list is not random: actives were taken first. Their share in the collection is about 4.1%.

Screening CCN1CCN(C(=O)/C=C/c2ccc(C(C)C)cc2)CC1 returned hcDAF12 agonist -1.4, DAX1 inh-1 0.4, DAX1 inh-2 -0.1, hgDAF12 agonist 1.2 and ssDAF-12 act -0.7.
Screening C#CCOCCOCCOCCNc1nc(N2CCOCC2)nc(N2CCN(C(=O)[C@H](CCC(=O)O)n3cc(C(N)CO)nn3)CC2)n1 (stereo partly specified) returned hcDAF12 agonist 0.3, hgDAF12 agonist 5.9 and ssDAF-12 act -1.5.
Screening CC(=O)c1ccc(NCCCN2CCC(C(O)(c3ccccc3)c3ccccc3)CC2)cc1 returned hcDAF12 agonist 0.5, DAX1 inh-2 1.1, hgDAF12 agonist 0.5 and ssDAF-12 act -1.5.
`Cc1ccc(CN2CCN(CCC(C)C)C(CCO)C2)s1` (stereo unspecified) gave hcDAF12 agonist 0.3, DAX1 inh-1 -1.2, DAX1 inh-2 -0.2, hgDAF12 agonist -0.1 and ssDAF-12 act -1.3.
COc1ccc(-c2cn3cc(C)ccc3n2)cc1F was read as hcDAF12 agonist 5.6*, DAX1 inh-1 -1.6, DAX1 inh-2 4.8*, hgDAF12 agonist 10.4, ssDAF-12 act -0.3, DAX1 inh confirm 11.5* and SF1 AF2mut Luc 1.4.
Screening Cc1cccc(-c2noc(CCC(=O)N3CCN(c4cc(C)ccc4C)CC3)n2)c1 returned hcDAF12 agonist 2.3, DAX1 inh-1 3.0, DAX1 inh-2 6.3*, hgDAF12 agonist 10.3, ssDAF-12 act 0.0, DAX1 inh confirm 6.0* and SF1 AF2mut Luc 3.9*.
Screening O=S1(=O)CC(N2CC=CC2)CN1Cc1cn(Cc2ccc(F)cc2)nn1 (stereo unspecified) returned hcDAF12 agonist -0.1, DAX1 inh-2 5.2*, hgDAF12 agonist -2.4, ssDAF-12 act -1.3, DAX1 inh confirm 2.3 and SF1 AF2mut Luc 0.6.
CCNS(=O)(=O)c1ccc(-c2ccc(-n3cnnn3)cc2)cc1 was read as hcDAF12 agonist 0.1, DAX1 inh-1 6.3*, DAX1 inh-2 -0.9, hgDAF12 agonist -3.1 and ssDAF-12 act -0.6.
Screening CCNC(=S)N/N=C/c1cc(C)n(-c2ccc(Cl)cc2)c1C returned hcDAF12 agonist 2.3, DAX1 inh-1 0.2, DAX1 inh-2 1.4, hgDAF12 agonist 10.9* and ssDAF-12 act -1.4.
For COC(=O)c1ccc2nc(-c3cccc(N)c3)cn2c1 the results were hcDAF12 agonist 3.9, DAX1 inh-1 -1.9, DAX1 inh-2 5.6*, hgDAF12 agonist 5.1, ssDAF-12 act -1.1, DAX1 inh confirm 5.3* and SF1 AF2mut Luc 1.6.
O=C(Cn1nnc(-c2ccc(N3CCOCC3)cc2)n1)c1ccc(F)cc1 was read as hcDAF12 agonist -1.5, DAX1 inh-2 0.0, hgDAF12 agonist 2.2 and ssDAF-12 act -0.9.
Screening O=C(NCCc1ccc2c(c1)OCCO2)c1ccc(F)cc1 returned hcDAF12 agonist -2.4, DAX1 inh-1 -0.2, DAX1 inh-2 -1.0, hgDAF12 agonist 1.8 and ssDAF-12 act -2.3.
`CCOC(=O)c1csc(NC(=O)C2=COCCO2)n1` gave hcDAF12 agonist 2.5, DAX1 inh-1 2.8, DAX1 inh-2 7.0*, hgDAF12 agonist 7.3, ssDAF-12 act -0.1, DAX1 inh confirm 9.0* and SF1 AF2mut Luc 7.1*.
Screening CCOC(=O)CSC1=NC(=O)/C(=C\c2ccc(Cl)cc2)S1 returned hcDAF12 agonist 2.5, DAX1 inh-1 -0.5, DAX1 inh-2 0.6, hgDAF12 agonist 7.8 and ssDAF-12 act 1.3*.
CC(=O)c1ccc(NC(=O)c2cnn3ccccc23)cc1 was read as hcDAF12 agonist 4.3, DAX1 inh-1 -2.8, DAX1 inh-2 5.8*, hgDAF12 agonist 4.8, ssDAF-12 act -0.6, DAX1 inh confirm 5.3* and SF1 AF2mut Luc 2.0.
Screening c1ccc2c(c1)oc1c(NCCCn3ccnc3)ncnc12 returned hcDAF12 agonist -1.5, DAX1 inh-1 -0.1, DAX1 inh-2 -0.1, hgDAF12 agonist 2.2 and ssDAF-12 act -1.0.
CC(=O)NC(Cc1ccccc1C)C(=O)NC1CCN(C(=O)c2cccc(C)c2)CC1 (stereo unspecified) was read as hcDAF12 agonist 1.0, DAX1 inh-1 -1.1, DAX1 inh-2 -0.2, hgDAF12 agonist -0.9 and ssDAF-12 act -2.2.
Screening Cc1c(NC(=S)NC(=O)c2cc3ccccc3o2)cccc1C(=O)O returned hcDAF12 agonist 3.5, DAX1 inh-1 1.8, DAX1 inh-2 6.8*, hgDAF12 agonist 4.2, ssDAF-12 act -0.3, DAX1 inh confirm 6.6* and SF1 AF2mut Luc 5.8*.
For CC(=O)c1ccc(S(=O)(=O)NCCOc2ccccc2)cc1 the results were hcDAF12 agonist -0.7, DAX1 inh-1 0.3, DAX1 inh-2 0.3, hgDAF12 agonist 2.5 and ssDAF-12 act -0.2.
For CCCN1CCN(CCCNC(=O)C(CC)n2nc(C)c3sc4ccccc4c3c2=O)CC1 (stereo unspecified) the results were hcDAF12 agonist 2.2, DAX1 inh-1 0.9, DAX1 inh-2 5.3*, hgDAF12 agonist 1.3, ssDAF-12 act -1.3, DAX1 inh confirm 3.4 and SF1 AF2mut Luc 4.3*.
For Cc1cc(NC(=O)Nc2ccc3c(ccn3C)c2)sn1 the results were hcDAF12 agonist 0.9, DAX1 inh-1 0.9, DAX1 inh-2 1.4, hgDAF12 agonist 11.4* and ssDAF-12 act -0.8.
Cc1ccc(O)c(N=Nc2ccccc2)n1 was read as hcDAF12 agonist 4.2, DAX1 inh-1 1.1, DAX1 inh-2 5.6*, hgDAF12 agonist 12.4*, ssDAF-12 act 0.0, DAX1 inh confirm 10.3* and SF1 AF2mut Luc 6.5*.
For C=CCOC(=O)N[C@H](c1ccc(-c2ccccc2)cc1)[C@H](C)/C=C/CC(=O)OC the results were hcDAF12 agonist -1.5, DAX1 inh-2 -0.6, hgDAF12 agonist 1.6 and ssDAF-12 act -1.8.
